# This is a sample that favours compounds with a hit; in the whole collection about 4.1% have one here.
# aSyn 5UTR inh = MLPCN primary screen, SNCA 5' untranslated region; inhibition, % (tested at 7.5 µM); AID 1813, 2009; alpha-synuclein 5'UTR reporter, inhibitor activity; 300,000 compounds, 0.82% hits; in the data active = inhibition above about 60%;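 also: H4 neuroglioblastoma cells stably carrying SNCA 5'UTR luciferase fusion; 0% = DMSO wells and 100% = positive control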
# 697 NFkB inh = inhibitors of PMA/ionomycin-induced NF-kB reporter, 697 cells, primary screen, B-cell NF-kB inhibitor project, cell-based, luminescence, uHTS. 697 B-cell NF-kB luciferase reporter, 16 h. inhibition, % at 4 µM. 330,000 compounds, 0.33% hits. AID 435022, 2010; in the data active = inhibition above about 35%
# Gli-Sufu block = Gli-Sufu pathway antagonists, primary screen, luciferase luminescence, Sufu-KO-LIGHT cells, uHTS; 340,000 compounds, 0.74% hits; Sufu-KO-LIGHT fibroblasts, Gli luciferase reporter luminescence; inhibition, % at 5 µM;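 active = inhibition above about 55%, limit read from the data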;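 also: 0% = DMSO-treated cells and 100% = wells with medium but no cells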
# Mdm2-MdmX inh = inhibitors of human Mdm2-MdmX association, primary screen, cell-based, luminescence, split luciferase, SaOS-2, uHTS. AID 485346, 2010. inhibition, % at 8 µM. SaOS-2 split-luciferase Mdm2/MdmX complementation. 330,000 compounds, 3% hits;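 active = inhibition of at least 50% at 8 µM in the primary screen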
# Target sequence (O15151 whole entry, looked up): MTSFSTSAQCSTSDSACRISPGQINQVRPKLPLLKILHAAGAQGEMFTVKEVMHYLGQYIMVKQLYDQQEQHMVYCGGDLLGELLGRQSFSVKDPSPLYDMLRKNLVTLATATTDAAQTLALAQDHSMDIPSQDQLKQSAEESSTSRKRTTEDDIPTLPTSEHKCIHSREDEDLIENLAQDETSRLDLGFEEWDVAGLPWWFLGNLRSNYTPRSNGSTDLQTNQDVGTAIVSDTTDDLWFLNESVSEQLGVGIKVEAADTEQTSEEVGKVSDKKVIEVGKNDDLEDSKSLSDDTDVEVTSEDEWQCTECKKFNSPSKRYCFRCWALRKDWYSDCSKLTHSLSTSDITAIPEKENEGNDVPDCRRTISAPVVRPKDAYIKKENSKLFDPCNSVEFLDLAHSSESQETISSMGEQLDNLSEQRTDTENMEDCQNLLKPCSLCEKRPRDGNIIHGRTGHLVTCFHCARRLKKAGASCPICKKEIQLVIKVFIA
# Target sequence (Q00987 whole entry, looked up): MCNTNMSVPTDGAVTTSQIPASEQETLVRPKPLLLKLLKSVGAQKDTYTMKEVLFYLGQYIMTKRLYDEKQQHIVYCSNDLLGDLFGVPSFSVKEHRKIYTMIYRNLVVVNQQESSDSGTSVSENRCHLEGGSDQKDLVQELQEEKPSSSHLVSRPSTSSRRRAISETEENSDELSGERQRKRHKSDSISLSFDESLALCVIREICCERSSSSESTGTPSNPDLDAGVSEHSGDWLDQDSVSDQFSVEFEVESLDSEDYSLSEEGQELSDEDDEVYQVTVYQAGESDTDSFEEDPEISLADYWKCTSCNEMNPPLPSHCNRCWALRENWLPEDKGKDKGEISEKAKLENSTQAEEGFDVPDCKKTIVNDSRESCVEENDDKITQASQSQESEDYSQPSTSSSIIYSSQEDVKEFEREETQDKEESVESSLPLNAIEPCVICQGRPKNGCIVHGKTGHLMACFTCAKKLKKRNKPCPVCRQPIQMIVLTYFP
# Jurkat NFkB inh = inhibitors of induced NF-kB luciferase reporter, primary screen, TCR NF-kB activation inhibitor project, cell-based, luminescence, uHTS | Jurkat, PMA/ionomycin-induced NF-kB luciferase reporter | inhibition, % at 4 µM | 330,000 compounds, 0.53% hits | AID 435003, 2010; in the data active = inhibition above about 50%
# KLF5 inh = KLF5 expression inhibitors, primary screen, DLD-1 cells, luminescence; DLD-1 KLF5 promoter-luciferase reporter; inhibition, % at 5 µM; 290,000 compounds, 0.23% hits; AID 1700, 2009;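 active = inhibition above a per-plate limit of that plate's mean compound inhibition plus 3 SD, cut at about 60% in these data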;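 also: 0% = DMSO wells and 100% = LY294002 at 200 µM; higher means less KLF5 promoter-driven luciferase light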
# Gli antag conf = Gli-SUFU pathway antagonists, confirmation, single concentration, luciferase luminescence, Sufu-KO-LIGHT cells; shares compounds with Gli-Sufu block; Gli luciferase reporter; inhibition, % at 5 µM; 2,500 compounds, 40% hits; AID 602428, 2012;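 active = mean inhibition at 5 µM reaching about 45%, limit read from the data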;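 also: plate controls were DMSO-treated cells for no effect and wells lacking cells for full effect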
# Gli cytotox = cytotoxicity in Sufu-KO-LIGHT cells, confirmation, cytotoxicity control for Gli-SUFU antagonist project, cell-based, ATP luminescence, single concentration; AID 651994, 2013; shares compounds with Gli-Sufu block; cytotoxicity, % at 5 µM; 2,500 compounds, 32% hits;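 active = mean cytotoxicity at 5 µM above about 25%, limit read from the data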;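 also: cells exposed to compound overnight for roughly 16 to 18 hours; plate controls were DMSO wells with cells for no effect and medium without cells for full effect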
# Wnt3a counter = Wnt3a reporter signal inhibition, confirmation, counter-screen for Gli-SUFU antagonist project, Wnt-LIGHT cells, luminescence, single concentration | inhibition, % at 6.25 µM | 2,500 compounds, 20% hits | shares compounds with Gli-Sufu block | Wnt3a-driven luciferase reporter;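 active = mean inhibition above about 25%, limit read from the data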
# The depositor's hits bear a star; x = not tested or not shown.
SMILES,aSyn 5UTR inh,697 NFkB inh,Gli-Sufu block,Mdm2-MdmX inh,Jurkat NFkB inh,KLF5 inh,Gli antag conf,Gli cytotox,Wnt3a counter
COc1ccc(-c2cn(-c3ccccc3)c3[n+]2CCS3)cc1,-7,-5,81*,32,26,-13,82*,33*,30*
N#Cc1ccc(S(=O)(=O)N2CCC(C(=O)Nc3cccc(C(=O)NC4CC4)c3)CC2)cc1,x,19,2,3,13,x,x,x,x
O=C1CC(c2ccccc2F)c2c(c3ccccc3[nH]c2=O)O1 (centres undefined),-11,20,14,-11,6,-1,x,x,x
CC(C)(C)OC(=O)N[C@@H](Cc1ccccc1)c1nnc(SCC(N)=O)o1,-14,-9,6,4,-6,-35,x,x,x
CSC(=S)N/N=C(\C)c1ccccc1,-25,-11,72*,30,9,9,34,18,-5
CCn1c(=O)cc(SCC(=O)N2CCN(c3ccccn3)CC2)c2ccccc21,0,x,27,x,x,-18,x,x,x
CC(C)=CCC/C(C)=C/CNC(=O)C[C@H]1C[C@H](C(=O)N2CCCCC2)[C@@]2(C)c3[nH]c4cc(CCC(=O)N(C)C)ccc4c3CCN2C1=O,x,-20,52,39,x,x,56*,32*,-18
O=C(Oc1cncc(Cl)c1)c1ccco1,0,-1,6,-8,-8,-16,x,x,x
CC1(C)Cc2c(sc3nc(-c4ccccc4)n(N)c(=O)c23)CO1,-48,-15,74*,24,-15,18,6,-7,-74
O=C(NCc1cc2ccccc2[nH]1)C1CCC(=O)N(CCCN2CCCC2=O)C1 (centres undefined),-16,-22,59*,-8,-10,-18,14,14,-57
CC(OC(=O)CCCN=C1NS(=O)(=O)c2ccccc21)C(=O)NC1CCCCC1C (centres undefined),2,-11,0,24,2,-24,x,x,x
CC1=C(C(=O)OC2CCCCC2)C(c2ccc(O)cc2)NC(=O)N1 (centres undefined),20,10,96*,3,11,-16,24,5,-11
CCOC(=O)C1CCCN(CC(O)COC(c2ccccc2)c2ccccc2)C1 (centres undefined),12,15,70*,11,-8,-7,9,11,-32
O=C(CCc1nc2sc3c(c2c(=O)[nH]1)CCCC3)Nc1cccc(Cl)c1,1,-1,70*,22,-3,x,27,6,-11
CC[C@]12c3[nH]c4cc(CCC(=O)N(C)C)ccc4c3CCN1C(=O)[C@@H](CC(=O)NC/C=C(\C)CCC=C(C)C)C[C@@H]2C(=O)N1CCN(C(=O)C2CC2)CC1,x,18,53,47,x,x,54*,29*,-23
Cc1cccc(OCCN2C(=O)C(=O)c3cccc(C)c32)c1,-11,-16,-19,24,3,-20,x,x,x
CCCn1cc(CN2CCN(Cc3ccc(C)o3)C(CCO)C2)c(C)n1 (centres undefined),20,6,14,16,-10,-22,x,x,x
COc1ccc(C2C3=C(CC(C)(C)CC3=O)Nc3c2c(=O)n(C)c(=O)n3C)cc1OC (centres undefined),-6,8,58*,-7,-2,-44,13,29*,11
O=c1c(O[C@@H]2O[C@H](CO)[C@H](O)[C@H](O)[C@H]2O)c(-c2ccc(O)c(O)c2)oc2cc(O)cc(O)c12,x,x,x,x,x,10,x,x,x
O=S(=O)(NNc1ncc(C(F)(F)F)cc1Cl)c1ccccc1,x,-7,-3,-30,-9,x,x,x,x
c1ccc(-c2csc3nnc(SCc4ccc5c(c4)OCO5)n23)cc1,16,-8,52,-8,0,-21,10,6,5
CC(C)c1ccc(NC(=O)CCN2C(=O)[C@@H]3Cc4ccccc4CN3C2=O)cc1,-14,-9,-40,12,1,-20,x,x,x
C=C(C)Cn1c(CN(C)Cc2ccccc2)nc2c1c(=O)n(C)c(=O)n2C,-6,-24,58*,18,21,-38,25,38*,-8
CCCCc1ccc(NC2=NCC(=O)N2CCc2ccccc2)cc1,8,-10,7,15,-8,1,x,x,x
COc1ccc(C(=O)C(C)OC(=O)COc2ccccc2)cc1 (centres undefined),x,23,2,18,1,x,x,x,x
SMILES,aSyn 5UTR inh,697 NFkB inh,Gli-Sufu block,Mdm2-MdmX inh,Jurkat NFkB inh,KLF5 inh,Gli antag conf,Gli cytotox,Wnt3a counter
COc1cccc(C(C)=C2SC(=S)NC2=O)c1,x,x,2,x,x,x,x,x,x
CC1(C)CC(=O)C2=C(C1)OC(N)=C(C#N)C2c1cc2c(cc1[N+](=O)[O-])OCO2 (centres undefined),-26,x,-3,x,x,-8,x,x,x
Nc1ncnc2c(C3OC(CO)C(O)C3O)c[nH]c12 (centres undefined),x,x,87*,x,x,x,89*,85*,101*
COc1ccc(S(=O)(=O)NC2CC(C)(C)NC(C)(C)C2)cc1C(C)C,7,2,51,26,-1,-16,17,11,-18
Cc1ccc(C)c(NC(=S)NC2CC3CCC(C2)N3Cc2ccco2)c1 (centres undefined),-1,-10,76*,-3,3,-19,32,0,4
CC(C)(C)NC(=O)CN(C(=O)CCC(=O)Nc1nccs1)c1cccc(C(F)(F)F)c1,-6,1,55,29,9,-38,27,16,-17
N#CC(C#N)=C1C=CC=CN1/C(=C\c1ccco1)C(=O)c1ccccc1,x,x,38,x,x,23,x,x,x
O=C(N/N=C/c1cc([N+](=O)[O-])ccc1Cl)c1cc(-c2ccccc2)nc2ccccc12,-1,-4,3,32,4,-21,x,x,x
COCCCNC(=O)c1c(N)n(/N=C/c2cccnc2)c2nc3ccccc3nc12,-41,4,24,-4,25,-6,x,x,x
O=C(C(=Cc1ccccc1)CN1CCCCC1)c1ccccc1,x,x,60*,x,x,x,77*,13,69*
CC1CC(C)CN(CCCNC(=O)c2ccc(CS(=O)(=O)Cc3cccc(Cl)c3)o2)C1 (centres undefined),17,10,54,11,5,-40,26,9,-33
COc1ccc(OC)c(C(=O)N2CCCC(Nc3ccc(F)cc3)C2)c1 (centres undefined),0,-13,-2,12,-5,-28,x,x,x

# Screening results as filed in PubChem.
